Holding throughout (type): functional
The target of assay [1] is Solute carrier family 2, facilitated glucose transporter member 1 (Homo sapiens) (UniProt P11166). In words: ST_JUDE_LEISH: Cytotoxicity at 2uM final concentration against transgenic Leishmania Mexicana promastigotes LmGLUT1 that are glucose transport deficient and complemented with the human glucose transporter GLUT1. Activity is measured by DNA content using SYBR green in vitro.

Assay [2] addresses Hexose transporter 1 (Plasmodium falciparum) (UniProt O97467). Nature of the assay: ST_JUDE_LEISH: Cytotoxicity at 2uM final concentration against transgenic Leishmania Mexicana promastigotes LmPfHT that are glucose transport deficient and complemented with the Plasmodium falciparum hexose transporter. Activity is measured by DNA content using SYBR green in vitro.
In assay [3] the target is Glucose transporter (Leishmania mexicana) (UniProt O61059). Nature of the assay: ST_JUDE_LEISH: Cytotoxicity at 2uM final concentration against transgenic Leishmania Mexicana promastigotes LmGT2 that are glucose transport deficient and complemented with the L. Mexicana glucose transporter 2. Activity is measured by DNA content using SYBR green in vitro.

Solute carrier family 2, facilitated glucose transporter member 1 (Homo sapiens), sequence (P11166 whole entry): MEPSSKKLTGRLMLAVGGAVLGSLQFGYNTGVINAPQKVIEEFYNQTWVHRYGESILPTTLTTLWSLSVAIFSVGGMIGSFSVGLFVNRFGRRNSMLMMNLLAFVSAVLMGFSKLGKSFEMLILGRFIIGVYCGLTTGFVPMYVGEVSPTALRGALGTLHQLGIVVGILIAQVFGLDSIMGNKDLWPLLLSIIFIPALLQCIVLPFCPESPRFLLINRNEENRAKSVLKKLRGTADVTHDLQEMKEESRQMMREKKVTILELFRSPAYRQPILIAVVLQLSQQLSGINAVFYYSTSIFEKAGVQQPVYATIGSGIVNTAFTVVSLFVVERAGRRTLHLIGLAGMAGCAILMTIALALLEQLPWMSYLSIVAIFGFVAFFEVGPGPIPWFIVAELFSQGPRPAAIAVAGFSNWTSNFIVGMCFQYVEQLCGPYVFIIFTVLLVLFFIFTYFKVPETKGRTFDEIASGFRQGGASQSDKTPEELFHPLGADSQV

A word on the inhibition: it is the drop in the measured response relative to a control, in per cent. With `CC(C)N1CCN(C(CN2CCN(CCCOc3cccc4ccccc34)CC2)c2ccc(F)cc2)CC1` (stereo not given), the inhibition was -1.68% in assay [1], 0.92% in assay [2] and 4.19% in assay [3].
The corresponding values for `COc1ccc(-c2cnc3[nH]cc(-c4ccc(CCC(=O)O)cc4)c3c2)cn1` are 5.06%, 4.52% and 6.38%.
Turning to `CCOC(=O)c1ccc(NC(=O)N[C@H]2CCN(CCCCCNC(=O)/C=C/c3ccc(Cl)c(Cl)c3)C2)cc1`, the inhibition in assay [1] came out at 4.4%; in assay [2] it was 2.51%; in assay [3], 5.84%.
Take `CCN(CC)CCN(Cc1ccc(-c2ccc(C(F)(F)F)cc2)cc1)C(=O)Cn1c(CCc2ccc(F)cc2)nc(=O)c2sccc21`: the results for the inhibition in assay [1], in assay [2] and in assay [3] were 2.57%, 1.22% and 2.92%, respectively.
Consider `Cc1c(F)cc(C(=O)NC2CC2)cc1-c1ccc2c(cnn2S(=O)(=O)c2ccc(C#N)cc2)c1`, for which the figures for the inhibition in assay [1], in assay [2] and in assay [3] were -0.7%, 1.11% and 0.73%, respectively.
As for `CCOc1ccc2c(=NN=Cc3cccc(OC)c3OC)cc(C)[nH]c2c1`, the results for the inhibition in assay [1], in assay [2] and in assay [3] were 4.91%, 5.53% and 6%, respectively.
Take `COc1ccc(C=NNc2ccnc3cc(F)c(C)cc23)c2ccccc12`: the inhibition turned out to be 8.78% in assay [1], 8.43% in assay [2] and 4.95% in assay [3].
In the case of `Cc1cc(N)ncc1-c1ccc(NC(=O)Nc2cc(C(F)(F)F)ccc2F)cc1`, the inhibition in assay [1] was 2.41%; in assay [2], 2.25%; in assay [3], 1.43%.
In the case of `Cc1cc(-c2cc(Cl)ccc2Cl)no1`, the inhibition in assay [1] was -2.71%; in assay [2], 0.03%; in assay [3], -0.72%.
Taken in the same sequence, the figures for `Fc1cc(Cl)ccc1Nc1ccnc2cc(-c3ccc(CN4CCOCC4)o3)ccc12` were 20.6%, 52.9% and 43.6%.
The corresponding values for `CC(C)c1ncc(-c2ccncc2)c(C2CCC(CNC(=O)c3cccnc3)CC2)n1` (stereo not given) are 3.2%, 1.25% and 1.81%.
`CN(C)Cc1cccc(CNC(=O)c2sccc2OCc2ccc(Cl)cc2)c1`: the inhibition is -0.98% in assay [1], -3.67% in assay [2] and 1.11% in assay [3].
For the molecule `c1ccc(COc2ccc(Cn3ccc(-c4ccc(-n5ccnc5)cc4)n3)cc2)cc1.c1ccc(COc2ccc(Cn3nccc3-c3ccc(-n4ccnc4)cc3)cc2)cc1`, the results for the inhibition in assay [1], in assay [2] and in assay [3] were 0.24%, 1.54% and 1.48%, respectively.
Consider `COc1ccc(-c2cc(NCc3ccc(-n4ccnc4)cc3)nc(Nc3ccccc3)n2)cc1`, for which the inhibition in assay [1] is 2.37%; in assay [2] it was 0.85%; in assay [3], 1.83%.
The corresponding values for `COc1nc2c(N3CCN(CCNCc4ccc5c(n4)NC(=O)CO5)CC3)ccnc2cc1F` are 4.21%, 2.44% and 0.39%.
Taken in the same sequence, the figures for `Cc1nnsc1C(=O)Nc1ccc(-c2cccc(-c3nc4cccc(C)c4[nH]3)c2)cc1` were 3.57%, 2.94% and 5.18%.
For `c1cc(-c2ccc(CNC3CC3)cc2)cc(-c2nc3ccccc3[nH]2)c1`, the inhibition in assay [1] was determined as 4.18%; in assay [2] it was 1.98%; in assay [3], 0.68%.
`O=S(=O)(Nc1ccc(-c2ccc(CN3CCCC3)cc2)cc1)c1cccc2cccnc12`: the inhibition in assay [1] amounted to 78%; in assay [2], 85.2%; in assay [3], 71.7%.
Taken in the same sequence, the figures for `CN1CCN(CC(=O)Nc2ccc(-c3ccc(-c4nc5ccccc5[nH]4)s3)cc2)CC1` were 1.26%, 3.57% and 2.3%.
`O=C(c1ccc(O)c(-c2cc(Cl)cc(Cl)c2)c1)N1CCCC1`: the figures for the inhibition in assay [1], in assay [2] and in assay [3] were 1.89%, 0.9% and -0.96%, respectively.
Taken in the same sequence, the figures for `CCN1CCC(NCc2ccc(-c3ccc(Cl)s3)cc2)CC1` were -1.87%, -1.38% and -1.7%.
With `O=C(Nc1cccc(-c2cccc(-c3nc4cc(C(F)(F)F)ccc4[nH]3)c2)c1)c1ccoc1`, the inhibition amounted to 10.4% in assay [1], 10.1% in assay [2] and 8.15% in assay [3].
As to `C=CCOC1OC(COC(c2ccccc2)(c2ccccc2)c2ccccc2)C(OC(C)=O)C(OC(C)=O)C1NC(C)=O` (stereo not given), the inhibition came to 1.33% in assay [1], 1.07% in assay [2] and 0.34% in assay [3].
The corresponding values for `COc1ccc2ncc(F)c(CCN3CCC(NCc4cc(C)c5c(c4)OCCO5)CC3)c2n1` are 11.1%, 15.4% and 5.07%.
In the case of `CC1(C)N=C(N)N=C(Nc2ccc(F)c(F)c2)N1`, the inhibition in assay [1] is 0.74%; in assay [2], 0.06%; in assay [3], -0.02%.
The corresponding values for `C[C@H](NC(=O)C1CCCC1)C(=O)Nc1ccc(-c2ccc(-c3nc4cc(C(F)(F)F)ccc4[nH]3)cc2)cc1` are 2.17%, 0.76% and -1.28%.
The corresponding values for `O=C(/C=C/c1ccc(C(F)(F)F)cc1)NCCCCCN1CCCN(C(=O)Nc2ccc(Cl)c(Cl)c2)CC1` are -0.66%, -0.09% and -0.19%.
Taken in the same sequence, the figures for `COc1ccc2ncc(F)c(CCN3CC[C@@H](CNCc4nc5c(cc4C)SCC(=O)N5)C3)c2n1` were 3.29%, 3.35% and 0.49%.
For the molecule `Cc1cc(NC(=O)NCCN2CCC(NC(=O)c3cccc(Br)c3)C2)c2ccccc2n1` (stereo not given), the inhibition came to 0.36% in assay [1], 0.24% in assay [2] and 2.62% in assay [3].
Taken in the same sequence, the figures for `CC(C)NCc1ccc(-c2cccc(NC(=O)c3ccc(Cl)cc3)c2)cc1` were 8.23%, 6.77% and 7.51%.
Take `COc1ccc(F)cc1-c1ccccc1CNC(=O)CN(C)S(=O)(=O)c1cc(C)cc(Cl)c1C`: the inhibition was determined as 1.17% in assay [1], 1.94% in assay [2] and 0.93% in assay [3].
The corresponding values for `Cc1cc(-c2ccc(CNCc3ccc(F)cc3)cc2)ccc1S(=O)(=O)NCCN1CCCC1` are 66.4%, 41.4% and -2.93%.
The corresponding values for `CCOC(=O)C1=C(C)NC2=C(C(=O)CC(C)(C)C2)C1c1ccc(Cl)cc1` (stereo not given) are -1.57%, 0.77% and 0.29%.
Turning to `CCNc1cc(C(=O)N[C@@H](Cc2ccccc2)[C@H](O)CNCC(C)C)cc(N2CCCC2=O)c1`, the inhibition was 2.24% in assay [1], 1.42% in assay [2] and -1.69% in assay [3].
The corresponding values for `NC(=O)c1ccc(C(=O)Nc2cccc(-c3ccc(-c4nc5cc(C(F)(F)F)ccc5[nH]4)cc3)c2)cc1` are -2.41%, -0.2% and -2.73%.
Taken in the same sequence, the figures for `COc1ccc2nc3cc(Cl)ccc3c(NCCN(C)C)c2c1` were 7.53%, 5.07% and 6.53%.
As to `CCNc1cc(C)nc(Nc2ccc(NC(=O)c3ccccc3)cc2)n1`, the inhibition in assay [1] came to 6.94%; in assay [2], 4.8%; in assay [3] it was 3.79%.
The corresponding values for `CCCOc1ccc(CCCON2C(N)=NC(N)=NC2(C)C)cc1` are 7.95%, 13% and 6.99%.
Taken in the same sequence, the figures for `Cc1cc2nc(-c3ccc(/C=C/C(=O)NC4CCCCC4)cc3)[nH]c2cc1C` were 0.61%, 1.82% and 1.51%.
On to `CN(C)CCNCc1ccc(-c2cccc(-c3nc4ccccc4[nH]3)c2)cc1`, for which the inhibition in assay [1] amounted to 10.5%; in assay [2] it was 8.93%; in assay [3], 8.27%.

These data come from ChEMBL document CHEMBL3433997, “St. Jude Leishmania screening dataset” (2016).
